Out of some 31,000 sequences screened, about 1,400 (4.5%) were called active.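 The calls were made as follows: active = median seed-adjusted z-score above 1 or below -1; inactive = the rest.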 The entries come from a sample that favours actives as a whole.

This experiment can be described thus: Novel Modifiers of Survival Motor Neuron (SMN) Protein: Gene Identification via Genome-wide siRNA Screen.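 Also: luminescence tracks full-length SMN protein made from the SMN2 reporter.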 As to conditions: HEK293T SMN2-luciferase reporter, siRNA knockdown, 72 h; actives lie on both sides. The gist of the method:
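HEK293T cells stably carrying an SMN2 promoter/splicing cassette–luciferase reporter were reverse-transfected with 1 pmol siRNA per well (druggable-genome library, 3 siRNAs per gene) and grown 72 h at 37 °C. Luminescence, normalized to negative-control siRNA and log10-transformed, was scored as MAD.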
Take GGAUGUCACUGUUUCUGGATT against CLIC6: the median seed-adjusted z-score is -0.00828 (inactive).

In the case of GCGUUGACCAAGACUCAUATT against TP53BP2, the median seed-adjusted z-score was 0.157 (inactive).

Consider GGAUCUAAUCUUAGAUGUATT against POLR2H, for which the median seed-adjusted z-score is -2.74 (active).

Consider CCAUCGUCAACAUACGGAATT against TRIT1, for which the median seed-adjusted z-score was 0.794 (inactive).

For GCCCACUGACCAUACCUCATT against NAT6, the median seed-adjusted z-score is -0.327 (inactive).

As for UGGGUUGGAUGAUACCUUATT against GATA5, the median seed-adjusted z-score was 0.15 (inactive).

For GUGUGGUCAUUCAACUUGATT against ZNF324B, the median seed-adjusted z-score is 0.176 (inactive).

Turning to UGGUGUACACUGUUACUCATT against LOC158381, the median seed-adjusted z-score was 0 (inactive).

As for CCCAAUAACUCUGUCGAUATT against ATP11C, the median seed-adjusted z-score was 0.102 (inactive).

GGAUCAUGCUAAAAGGAGATT against SNRPE: the median seed-adjusted z-score was -2.77 (active).

As for CUCUCUAUAUUGAAACCAATT against CHN1, the median seed-adjusted z-score is 2.1e-05 (inactive).

Regarding CGGUGCUCCCUGUCAUAAATT against CCR2, the median seed-adjusted z-score was -0.00107 (inactive).

With GCUGUAGCCUUGAUGCCUATT against INMT, the median seed-adjusted z-score is 0.863 (inactive).

Regarding CACUCGCAGUUAAUAUCAUTT against AZIN1, the median seed-adjusted z-score is -1.14 (active).

CAGAUGACUUCAGAACCAATT against KRT33B: the median seed-adjusted z-score was 0.04 (inactive).

Consider GUCUGUCAAUGUACCUUCUTT against 3-Mar, for which the median seed-adjusted z-score was 0.069 (inactive).

Turning to GUAUCUAACUUAUCUACUATT against HTR5A, the median seed-adjusted z-score is -0.0687 (inactive).

Consider AGAAUGACAGGGUCCAGAATT against OGFR, for which the median seed-adjusted z-score was -0.565 (inactive).

As to AGAUGUACAUCCUCGUGCATT against ELFN2, the median seed-adjusted z-score was -0.0888 (inactive).

On to GGAAAUGAGUGUCUGAACATT against CHMP6, for which the median seed-adjusted z-score was -1.81 (active).

For the sequence GUGAUAAAGUGAUAAGAUUTT against CPA6, the median seed-adjusted z-score was 0.343 (inactive).

Consider GGCUGUUUGUGAUGGAUAATT against GALNT2, for which the median seed-adjusted z-score was 0.0798 (inactive).

In the case of GUUUGUAGGUCGUCAGAAATT against NDUFS6, the median seed-adjusted z-score was -0.0128 (inactive).

With GACCAGAUAUUUGCCUAUUTT against CYFIP1, the median seed-adjusted z-score is -0.377 (inactive).

As for CCUCGACAGUGAAUGCAAATT against ABCF3, the median seed-adjusted z-score is 0.0759 (inactive).

On to GAAACUAUAUCCACAUCAATT against GIPR, for which the median seed-adjusted z-score is 0.475 (inactive).

As to UGAGCACAAUCAAGUCUAATT against BRD4, the median seed-adjusted z-score is 1.13 (active).

For CCACAGUUCCUGUCAUGUUTT against ACMSD, the median seed-adjusted z-score was 0 (inactive).

As to UCAUGAACAUUGUCAAUGATT against ADAMTS2, the median seed-adjusted z-score was -0.338 (inactive).

In the case of GUAUUGCCUUUGUCAAGAATT against SNX19, the median seed-adjusted z-score is 0.67 (inactive).

For GGGAGGACCUGAACAAGAATT against TAOK2, the median seed-adjusted z-score was 0.28 (inactive).

Consider GGUGAAUGCUGAUGACUCUTT against CLDN16, for which the median seed-adjusted z-score was -0.868 (inactive).

For the sequence GCACCUUCGUCUACAAGGATT against PDE6A, the median seed-adjusted z-score was 1.25 (active).

With CAAGAUAUAUAUACGCCUATT against NPY1R, the median seed-adjusted z-score was 0.76 (inactive).

As for GCAACCACCAAGAGUUUGATT against KCNS1, the median seed-adjusted z-score was -0.167 (inactive).

Take GCCUAGAGCUAAGUACCAATT against CHUK: the median seed-adjusted z-score is -0.613 (inactive).

For UAGCUUCGGUGAUCAAGAATT against ANXA9, the median seed-adjusted z-score is 0.055 (inactive).

As to GCAUGUUAAUGGGUUUAAUTT against GNAS, the median seed-adjusted z-score is -0.531 (inactive).

As for CAGCAUUUAUCAAGUCUUATT against BMP6, the median seed-adjusted z-score was 0.301 (inactive).

For UAACCGAUUUGAUAUGAAUTT against ANKRA2, the median seed-adjusted z-score is 1.26 (active).

With ACUUCAACAUGACCAAAAATT against PPARD, the median seed-adjusted z-score is 0.0283 (inactive).

Turning to CUAUGAAAAUUGCAGGAGATT against GCM2, the median seed-adjusted z-score was -0.241 (inactive).

In the case of CGACUCCGGAGGAUUGAAATT against GSX2, the median seed-adjusted z-score was -0.621 (inactive).

CAAUCAUGUCGAGAAAUAATT against TGIF2LX: the median seed-adjusted z-score is -0.568 (inactive).

Take CAGCGGAUGUGUUCAGUCUTT against PKMYT1: the median seed-adjusted z-score was 0.65 (inactive).

As for GCAGAAAUGACACCAAUAATT against NMB, the median seed-adjusted z-score is 0.746 (inactive).

As for GCAAGAUCUCUAUUGGUAUTT against ABCC4, the median seed-adjusted z-score was -1.66 (active).

On to GUGUGGAUCUGUGGACUCATT against CRB2, for which the median seed-adjusted z-score was 0 (inactive).

Consider AGACCUAGCAUGGACCAGATT against GUCY2E, for which the median seed-adjusted z-score is 0.61 (inactive).

As for GACUUGUGAUACAAGCGUATT against RAD23B, the median seed-adjusted z-score was 0.639 (inactive).

As to CGAUGAACGAGUACAUUGATT against GRIA2, the median seed-adjusted z-score was -1.02 (active).

As for CCAUCUUCACUGACGAGCATT against GSC, the median seed-adjusted z-score is 0.17 (inactive).

For the sequence GCUGAGGACUUUAAUAUCUTT against GPR175, the median seed-adjusted z-score was 0.245 (inactive).

With GAUCCUAUCUUACUAACCATT against IL7R, the median seed-adjusted z-score was 0 (inactive).

On to GUAUGCUCCCGAUCAAGUATT against APOBEC3A, for which the median seed-adjusted z-score is 0.467 (inactive).

Turning to GGAUCAAGGCUAUGUGGAUTT against CYB5R1, the median seed-adjusted z-score is 0 (inactive).

As to GGACCAUAAUCAAUGUAGATT against ZNF585A, the median seed-adjusted z-score was -0.168 (inactive).

As for GAACAUGUCUUUAACGGAUTT against TJP2, the median seed-adjusted z-score was 0.0668 (inactive).

GCGACUUUCUUGGUUUGCATT against SNX2: the median seed-adjusted z-score is -0.569 (inactive).

Consider CUAUGGUAAUGUUUGCUUUTT against ZXDB, for which the median seed-adjusted z-score is 0.186 (inactive).

Turning to GCAUGUUGUUGAUCAUGGATT against MAFB, the median seed-adjusted z-score was 0.674 (inactive).

Turning to GGGAUAAGCAGAUAGAAGATT against MYST2, the median seed-adjusted z-score was -1.46 (active).

With GGAUCUCAGUCAAAGGCAUTT against CPZ, the median seed-adjusted z-score is -0.0748 (inactive).

For AAAUCUUCGUGAACUUGGATT against MMD, the median seed-adjusted z-score is 0.193 (inactive).

Consider GGCUAUUAUUGACAUGGUUTT against PDE8B, for which the median seed-adjusted z-score was 0.217 (inactive).

For the sequence GGAGUAGAUUUUAGCAUAATT against TNKS2, the median seed-adjusted z-score is 0.0545 (inactive).

As to CGGGUACUGCUACACCUUUTT against SLC22A8, the median seed-adjusted z-score was 0.175 (inactive).

Take AAACAACUCGAUUUCGAAATT against PCDHB13: the median seed-adjusted z-score was -0.293 (inactive).

For GGUCAUUGCCCGAACAAUATT against BNC1, the median seed-adjusted z-score was -0.631 (inactive).

Source of the values: PubChem BioAssay AID1347426 (Functional Genomics Laboratory (NCATS/FGL), 2020).
